Assay results published in PubChem BioAssay (NCATS).
Records with an inconclusive call do not appear. The source made the active and inactive calls. Calls follow the shape of the dose curve; as a rule, active = well fitted curve in the direction sought with a large enough effect; inconclusive = small, poorly fitted or top-dose-only effect, or another doubt; inactive = no such curve, though single readings can be large; an effect the other way counts as inactive or inconclusive.

Assays:
[1] = qHTS assay for measurement of the activity of small molecule inhibitors on Zika virus induced Caspase-3 activity in human iPSC derived neural progenitor cells (hNPCs) (AID 1224857); also: nearly all actives have a fitted effect of over 65% in size
Summary of the method: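 After overnight (16–20 h) culture at 350 cells/well, hNPCs get compound, then ZIKV 2 FFU/cell one hour later. Six hours on, Caspase-Glo 3/7 is added and luminescence measured.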

[2] = qHTS assay for measurement of the activity of small molecule inhibitors on Zika virus induced Caspase-3 activity in human astrocytoma cells (AID 1224859)
Summary of the method: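 Inhibition of Zika-induced caspase-3/7 activity: SNB-19 cells, 1 h compound pretreatment, ZIKV 2 FFU/cell for 6 h at 37 C, Caspase-Glo luminescence read-out.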

[3] = NS1 protein of Zika virus - qHTS assay to identify small molecule inhibitors in human HEK 293 cells (AID 1347053); also: nearly all actives have a fitted effect of over 55% in size; also: potency is read from the fitted curve at half-maximal effect
Summary of the method: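 HEK 293 cells pretreated with compound for 1 h, then infected with ZIKV MR766 (MOI 0.5) for 24 h at 37 C. NS1 detected by TR-FRET with two anti-NS1 antibodies; normalized to uninfected (0%) and infected (100%) wells.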

[4] = qHTS of pediatric cancer cell lines to identify multiple opportunities for drug repurposing: Primary screen for TC32 cells (AID 1347089); also: nearly all actives have a fitted effect of over 60% in size; also: potency is read from the fitted curve at half-maximal effect
Summary of the method: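 Luminescent ATP read-out (CellTiter-Glo) of metabolically active TC32 cells after 48 h exposure. Concentration-response curves came from 11-point (MIPE, 0.78 nM–46 µM) or 8-point (NPC, 0.59 nM–46 µM) primary titrations; follow-up used 11 points.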

[5] = qHTS of pediatric cancer cell lines to identify multiple opportunities for drug repurposing: Primary screen for DAOY cells (AID 1347090); also: nearly all actives have a fitted effect of over 55% in size; also: potency is read from the fitted curve at half-maximal effect
Summary of the method: (§1)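 Eight- or eleven-point concentration series, 48 h treatment at 37 degrees C in growth media; readout CellTiter-Glo luminescence. Potency and efficacy were taken from the concentration-response curves.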

[6] = qHTS of pediatric cancer cell lines to identify multiple opportunities for drug repurposing: Primary screen for SJ-GBM2 cells (AID 1347091); also: potency is read from the fitted curve at half-maximal effect
Summary of the method: as §1

[7] = qHTS of pediatric cancer cell lines to identify multiple opportunities for drug repurposing: Primary screen for BT-37 cells (AID 1347094); also: potency is read from the fitted curve at half-maximal effect
Summary of the method: (§2)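 Plated cells (500-1,000 per well, growth media) were allowed to settle for 5 hours, treated with compound dilutions for 48 hours, then lysed with CellTiter-Glo for 15 min at room temperature before luminescence reading.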

[8] = qHTS of pediatric cancer cell lines to identify multiple opportunities for drug repurposing: Primary screen for NB-EBc1 cells (AID 1347095); also: potency is read from the fitted curve at half-maximal effect
Summary of the method: as §2

[9] = qHTS of pediatric cancer cell lines to identify multiple opportunities for drug repurposing: Primary screen for U-2 OS cells (AID 1347096); also: nearly all actives have a fitted effect of over 50% in size
Summary of the method: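 Cells (500-1,000/well) in growth media were settled 5 h at 37 degrees C, then given compounds for 48 h. Viability was read as CellTiter-Glo luminescence. Primary runs used MIPE at 11 points (0.78 nM-46 µM) and NPC at 8 points (0.59 nM-46 µM); follow-ups used 11 points.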

[10] = qHTS of pediatric cancer cell lines to identify multiple opportunities for drug repurposing: Primary screen for A673 cells (AID 1347092); also: nearly all actives have a fitted effect of over 45% in size
Summary of the method: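 Cell viability of A673 measured by CellTiter-Glo ATP luminescence after 48 hours compound exposure. Dilution series spanned 0.78 nM to 46 µM (MIPE, 11-point) or 0.59 nM to 46 µM (NPC, 8-point); bortezomib 2.3 uM positive control.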

[11] = qHTS of pediatric cancer cell lines to identify multiple opportunities for drug repurposing: Primary screen for SK-N-MC cells (AID 1347093); also: potency is read from the fitted curve at half-maximal effect
Summary of the method: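 Metabolically active cells were quantified by ATP-dependent luminescence (CellTiter-Glo, 15 min at room temperature) following 48 h treatment. Cells had been plated at 500-1,000 per well and settled for 5 h beforehand.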

Measured: Potency

OCCOCCN1CCN(C(c2ccccc2)c2ccc(Cl)cc2)CC1 (stereo not given)
inactive: [1] | [2] | [3] | [4] | [5] | [6] | [7] | [8] | [9]

O=C(OCCN1CCOCC1)c1cccnc1Nc1cccc(C(F)(F)F)c1
inactive: [1] | [2] | [3] | [4] | [5] | [6] | [10] | [7] | [8] | [9]

O=C(OCC(O)CO)c1ccccc1Nc1ccnc2c(C(F)(F)F)cccc12 (stereo not given)
inactive: [1] | [2] | [3] | [4] | [5] | [6] | [7] | [8]

CC(C)OP(=O)(CP(=O)(OC(C)C)OC(C)C)OC(C)C
inactive: [1] | [2] | [3] | [4] | [5] | [10] | [11] | [7] | [8] | [9]

CCOC(=O)c1cc(=O)c2c(OCC(COc3cccc4oc(C(=O)OCC)cc(=O)c34)OC(=O)[C@@H](N)CCCCN)cccc2o1
inactive: [1] | [2] | [3] | [4] | [5] | [6] | [10] | [7] | [8] | [9]

O=[N+]([O-])c1ccc(O)c2ncccc12
inactive: [1] | [2]
active: [3] 6.31 µM | [4] 13.3 µM | [5] 2.66 µM | [6] 2.66 µM | [7] 15.5 µM | [8] 2.37 µM

CCOc1ncc(F)c(=O)[nH]1
inactive: [1] | [2] | [3] | [4] | [5] | [10] | [11] | [7] | [8] | [9]

C/C(=C(/OCCOc1ccc(Cl)cc1)c1ccc(Cl)cc1Cl)n1ccnc1
inactive: [1] | [2] | [3] | [4] | [5] | [6] | [7] | [8] | [9]
active: [11] 21.1 µM

CN1CCCN=C1/C=C/c1cccs1
inactive: [1] | [2] | [3] | [4] | [5] | [6] | [10] | [7] | [8] | [9]

CC1(C)O[C@@H]2C[C@H]3[C@@H]4CCC5=CC(=O)C=C[C@]5(C)[C@@]4(F)[C@@H](O)C[C@]3(C)[C@]2(C(=O)CO)O1
inactive: [1] | [2] | [3] | [4] | [5] | [6] | [11] | [7] | [8] | [9]

CCCCC(=O)OCC(=O)[C@H]1[C@H](C)C[C@H]2[C@@H]3C[C@H](F)C4=CC(=O)C=C[C@]4(C)[C@@]3(F)[C@@H](O)C[C@@]21C
inactive: [1] | [2] | [3] | [4] | [5] | [6] | [11] | [7] | [8] | [9]

COC(=O)c1cc(Cl)c(NC(C)=O)cc1OC
inactive: [1] | [2] | [3] | [4] | [5] | [6] | [11] | [7] | [8] | [9]

CCC(CN)=C(c1ccccc1)c1ccccc1
inactive: [1] | [2] | [3] | [4] | [5] | [6] | [10] | [7] | [8] | [9]

NS(=O)(=O)c1cc2c(cc1Cl)CN(C1CCCCC1)C2=O
inactive: [1] | [2] | [3] | [4] | [6] | [11] | [7] | [8] | [9]

Cc1ccc(C(=O)C(=O)O)cc1C
inactive: [1] | [2] | [3] | [4] | [6] | [10] | [11] | [7] | [8] | [9]

O=C(CCC1CCN(Cc2ccccc2)CC1)c1ccc2c(c1)NCCCC2
inactive: [1] | [2] | [3] | [4] | [5] | [8] | [9]

COc1ccc2cc(C=O)ccc2c1
inactive: [1] | [2] | [3] | [4] | [6] | [10] | [11] | [7] | [8] | [9]

C=C(C)C(=O)OCC(O)CO (stereo not given)
inactive: [1] | [2] | [3] | [4] | [6] | [10] | [11] | [7] | [8] | [9]

CN=C(N)NC(=O)Nc1c(C)cccc1C
inactive: [1] | [2] | [3] | [4] | [6] | [10] | [11] | [7] | [8]

Cc1ccc(-c2ccccc2C#N)cc1
inactive: [1] | [2] | [3] | [4] | [5] | [11] | [7] | [8] | [9]

COc1ccc2c(c1)CCCC2=O
inactive: [1] | [2] | [3] | [4] | [6] | [10] | [11] | [8] | [9]

OC(CCCN1CCCCC1)(c1ccccc1)c1ccccc1
inactive: [1] | [2] | [3] | [4] | [5] | [10] | [8]
